Several values for one entry are separate records, joined by “and”; a condition that tells them apart may be missing. Equal entries are not always repeated. In all, about 350,000 compounds went through this assay and about 31,000 (8.9%) were called active. About 15% were inconclusive and are not listed. Calls follow the shape of the dose curve; as a rule, active = well fitted inhibition curve with a large enough effect; inconclusive = small, poorly fitted or top-dose-only effect; inactive = no such curve, though single readings can be large or run the other way. For the sample, actives were picked, then their nearest neighbours and some compounds at random. The source holds several records for some structures; these can differ, active in one and inactive in another.
What follows are molecules tested against Histone-lysine N-methyltransferase EHMT2 (Homo sapiens) (UniProt Q96KQ7) (assay: qHTS Assay for Inhibitors of Histone Lysine Methyltransferase G9a). Conditions: G9a H3K9 monomethylation, AlphaScreen, 2 h; series mostly up to 59 µM; activity, negative = inhibition: at the top concentration.
Chain of Histone-lysine N-methyltransferase EHMT2 (Homo sapiens) (Q96KQ7 913-1193 limits assumed): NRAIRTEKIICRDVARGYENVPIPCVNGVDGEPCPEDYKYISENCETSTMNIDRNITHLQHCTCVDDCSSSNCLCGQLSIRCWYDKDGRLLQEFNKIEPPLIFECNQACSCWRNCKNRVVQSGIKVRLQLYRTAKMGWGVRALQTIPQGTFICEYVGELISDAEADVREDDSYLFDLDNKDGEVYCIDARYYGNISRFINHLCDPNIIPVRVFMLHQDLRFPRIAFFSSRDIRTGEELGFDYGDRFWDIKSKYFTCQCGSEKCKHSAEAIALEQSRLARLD
Method in brief: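 Using a bead-based AlphaScreen, monomethylated H3K9 product from 2 h room-temperature reactions (G9a 20 nM, peptide 500 nM, SAM 20 uM) was detected with 0.5 ug/mL rabbit anti-H3K9me1 antibody.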
% is scaled to controls: 0 for no effect and ±100 for the full control effect; potency is read from the fitted curve at half-maximal effect.
Also: nearly all actives have a fitted effect of over 75% in size.

| Structure (SMILES) | activity, negative = inhibition | Potency |
| --- | --- | --- |
| Nc1nc(SCC(=O)Nc2ccc(Cl)cc2C(F)(F)F)n[nH]1 | -3.97% [at 102 µM] (inactive) |  |
| COc1ccc2cc(S(=O)(=O)Nc3ccccn3)ccc2c1 | -6.57% [at 102 µM] (inactive) |  |
| CCOC(=O)N1CCc2c(sc3c2c(=O)n(Cc2ccccc2)c(=O)n3CC(=O)Nc2cccc(C)c2)C1 | 16.6% (inactive) |  |
| CCCCN(C)C(=O)C1CCN(Cc2ccccn2)CC1 |  | 5.62 µM (active) |
| COc1ccc(NC(=O)Cn2c(=O)n(CCC(C)C)c(=O)c3cccnc32)cc1Cl | -0.386% (inactive) |  |
| C[C@@H]1O[C@@H](OC[C@H]2O[C@@H](Oc3c(-c4ccc(O)cc4)oc4cc(O)cc(O)c4c3=O)[C@H](O)[C@@H](O)[C@@H]2O)[C@H](O)[C@H](O)[C@H]1O | 4.77% [at 12.7 µM] (inactive) |  |
| C[C@@H]1NC(=O)[C@@]2(C)[C@@H](c3ccccc3)[C@H]3COc4ccccc4[C@@H]3N2C1=O | -3.98% [at 0.501 µM] (inactive) |  |
| Cc1ccc(C)c(NS(=O)(=O)c2ccc(OCC(=O)NCc3cccnc3)cc2)c1 | -5.51% [at 102 µM] (inactive) |  |
| O=C(CNC(=O)c1ccccc1F)c1ccc(Br)cc1 | -6.35% [at 102 µM] (inactive) |  |
| CCCCNC(=O)c1cc(-c2ccc(Cl)c(Cl)c2)on1 | 8.77% (inactive) |  |
| Cc1cn([C@H]2CC(F)[C@@H](CO)O2)c(=O)[nH]c1=O (some centres undefined) | 8.73% [at 12.7 µM] (inactive) |  |
| COc1ccc(S(=O)(=O)N(C)CC(=O)N2CCCC2)cc1 | -6.5% [at 102 µM] (inactive) |  |
| COCCCNC(=O)Cc1ccc(-n2c(C)nc3cccnc32)cc1 | 3.74% [at 102 µM] (inactive) |  |
| COc1ccc(CCNC(=O)c2cn(C)c3ccc(S(=O)(=O)N(C)C4CCCCC4)cc3c2=O)cc1OC | 7.95% (inactive) |  |
| COc1cccc(N2CCN(S(=O)(=O)c3cc(Br)cc4c3N(C(=O)C3CC3)CC4)CC2)c1 |  | 7.94 µM (active) |
| O=C(CSc1nc2ccccc2c(=O)n1-c1ccc(F)cc1)NC1CC1 | 7.18% [at 0.501 µM] (inactive) |  |
| Cc1nnc(NC(=O)Nc2ccc(Cl)c(Cl)c2)s1 | -0.92% (inactive) |  |
| S=C(NCc1ccc2c(c1)OCO2)NCc1ccco1 |  | 31.6 µM (active) |
| O=C(Cn1cnc2c(oc3ccccc32)c1=O)Nc1ccc(OC(F)(F)F)cc1 | 5.06% (inactive) |  |
| COc1ccc(C[C@H](C(=O)O)N2C(=O)c3ccc(C(=O)O)cc3C2=O)cc1 | 8.45% [at 12.7 µM] (inactive) |  |

| Structure (SMILES) | activity, negative = inhibition | Potency |
| --- | --- | --- |
| O=C(CCCCCn1c(=O)[nH]c2ccccc2c1=O)NCCc1c[nH]c2ccccc12 | -11.9% [at 0.0925 µM] (inactive) |  |
| CCOc1ccc(NC(=O)CCC(=O)N2CC(C)Oc3ccc(C)cc32)cc1 (centres undefined) | 2.04% (inactive) |  |
| O=c1c2ccccc2nnn1CSc1nc2sc3c(c2c(=O)n1CC1CCCO1)CCC3 (centres undefined) | 8.89% (inactive) |  |
| CC(OC(=O)Cc1ccc(F)cc1)C(=O)N1CCc2ccccc21 (centres undefined) | 11.4% [at 102 µM] (inactive) |  |
| CC1=NN(c2ccc(Cl)c(C(=O)O)c2)C(=O)/C1=C/c1ccc(-c2ccccc2[N+](=O)[O-])o1 |  | 31.6 µM (active) |
| COc1ccc(OC)c(Nc2nc(-c3ccc(O)c(O)c3)cs2)c1 |  | 3.98 µM (active) |
| O=C(CN1CCN(S(=O)(=O)c2cccc(Cl)c2)CC1)N1CCCCC1 | 6.11% [at 12.7 µM] (inactive) |  |
| COc1ccc(NC(=O)c2cc3cc(C)ccc3n2C)cc1 | -1.97% (inactive) |  |
| CCN(CC)CCNC(=O)Cn1ncc2c3ccccc3n(Cc3ccccc3C)c2c1=O | 1.56% (inactive) |  |
| COc1ccc(OC)c2[nH]c(=O)c(CCNC(=O)C(C)(C)C)cc12 | -0.81% [at 102 µM] (inactive) |  |
| COc1ccc(C2=NS(=O)(=O)N(C)C(C(=O)NC(C)c3ccccc3)=C2)cc1 (centres undefined) |  | inactive and 14.1 µM (active) |
| COc1cc([N+](=O)[O-])cc([N+](=O)[O-])c1NC(=O)N1CCOCC1 |  | 50.1 µM (active) |
| COc1ccc(NS(=O)(=O)c2cc(NC(=O)COc3ccccc3F)ccc2OC)cc1 | 30.6% [at 12.7 µM] (inactive) |  |
| COc1ccccc1CNc1nc2ccc(Cl)cc2n2cnnc12 | 10.9% (inactive) |  |
| COc1ccc(CNC(=O)Cn2nnc(-c3ccc(S(C)(=O)=O)cc3)n2)cc1 | -16.3% (inactive) |  |
| Cc1c(C(=O)Nc2cccc(Cl)c2)oc2ccc(S(=O)(=O)N3CCOCC3)cc12 | 9.55% (inactive) |  |
| COc1cccc(NC(=O)CCNS(=O)(=O)c2ccc3c(c2)oc(=O)n3C)c1 | 1.31% [at 0.0925 µM] (inactive) |  |
| c1ccc(COc2nsnc2N2CCOCC2)cc1 |  | 14.1 µM (active) |
| COc1ccc(CCNS(=O)(=O)c2cccc([N+](=O)[O-])c2)cc1 | -4.51% [at 102 µM] (inactive) |  |
| COc1ccc(-c2onc(C)c2C)cc1S(=O)(=O)NCCc1ccccc1 | 4.98% (inactive) |  |

| Structure (SMILES) | activity, negative = inhibition | Potency |
| --- | --- | --- |
| CCCCOc1ccc(CNC(=O)c2ccc3c(c2)N(C)C(=O)C2CCCCN32)cc1 (centres undefined) | 0.427% (inactive) |  |
| Cc1ccc(NC(=O)Cc2ccc(NC(=O)N3CCCCc4ccccc43)cc2)cc1 | -7.06% (inactive) |  |
| CCC(CC)c1nnc(NC(=O)c2nn(C)c(=O)c3ccccc23)s1 | 1.31% [at 102 µM] (inactive) |  |
| O=C(O)[C@@H](S)[C@H](S)C(=O)O |  | 6.31 µM (active) |
| O=C(CCn1c(=O)c2sccc2n(Cc2ccc(F)cc2)c1=O)NCc1ccc2c(c1)OCO2 | -1.21% (inactive) |  |
| Cc1cccc(-n2ccnc2SCC(=O)Nc2cc(C(F)(F)F)ccc2Cl)c1 |  | 14.1 µM (active) |
| Cc1ccc2c(=O)cc(C(=O)Nc3sc4c(c3C(=O)NCc3cccnc3)CCCC4)oc2c1 | -3.78% (inactive) |  |
| Cn1c(=O)[nH]c(=O)c2c1[nH]c(=S)n2Cc1ccccc1 | -14.7% [at 2.33 µM] (inactive) |  |
| COc1ccnc2c1c(=O)n(Cc1cccc(F)c1)c(=O)n2C | -0.373% [at 102 µM] (inactive) |  |
| CCOc1cc(N2CCOCC2)c(OCC)cc1NC(=O)COC(=O)[C@H](Cc1c[nH]c2ccccc12)NC(C)=O | -12.3% (inactive) |  |
| COc1ccc([N+](=O)[O-])cc1-c1nc2ccccc2nc1-c1ccccc1 | 7.8% [at 0.501 µM] (inactive) |  |
| Cc1ccc(C)c(C(=O)COC(=O)Cn2[nH]c(=O)c3ccccc3c2=O)c1 | 11.2% [at 12.7 µM] (inactive) |  |
| CCc1nnc(NC(=O)c2cc(S(=O)(=O)N3CCCCC3)ccc2C)s1 | -44.8% (inactive) |  |
| CNCC(O)CN1CCN(c2ccccc2OC)CC1 (centres undefined) |  | 50.1 µM (active) |
| C/C=C/c1ccc(OCC(O)CN2CCCCCCC2)c(OC)c1 (centres undefined) |  | 20 µM (active) |
| Cc1cccc(C(=O)Nc2ccc(-c3nc4ccccc4s3)c(C)c2)c1 | 10.3% (inactive) |  |
| O=C(c1ccc2c(c1)N(Cc1ccc(Cl)cc1)C(=O)c1ccccc1S2(=O)=O)N1CCCCC1 | -1.97% (inactive) |  |
| COc1ccc(OCC(=O)N2CCN(C(=O)COc3ccccc3)CC2)cc1 | 21% (inactive) |  |
| O=C(O)CSc1ccc(S(=O)(=O)N2CCCC2)cn1 | -37.2% [at 2.33 µM] (inactive) |  |

Source: PubChem BioAssay AID504332 (National Center for Advancing Translational Sciences (NCATS), 2011)
